# Only some compounds are listed: those with a hit (about 12% of all), similar ones and a draw of the others.
# SARS PLpro yeast – inhibitors of SARS-CoV papain-like protease in yeast; AID 485353; Potency, µM (top dose mostly 32.9 µM), for the others: top-dose activity, positive = growth rescue, actives largely listed as activators; 0.19% of 330,000 active; S. cerevisiae expressing SARS-CoV PLpro, growth rescue; calls by dose curve; note: 0% is about no effect; nearly all actives have a fitted effect of over 55% in size
# Sm TGR inh – blocks Schistosoma mansoni thioredoxin glutathione reductase; purified TGR, DTNB reduction, TNB absorbance 405 nm; Q962Y6; 3% of 360,000 active; Potency, µM (highest dose often 114 µM), inactives show at the highest dose activity change, negative = inhibition, most hits filed as inhibitors; AID 485364; note: % is set by controls: 0 for no effect and ±100 for the full control effect; nearly all actives have a fitted effect of over 60% in size
#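 TGR 20 nM + NADPH 100 uM (dispensed conc.), cpd preinc 15 min RT; start with NADPH (500 uM addition) then DTNB (15 mM addition). Kinetic TNB absorbance, 405 nm filter. Four-parameter Hill fit across titration.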
# Pf growth 96h – P. falciparum growth inhibition at 96 hours | P. falciparum luciferase reporter growth, 96 h | Potency, µM (top dose mostly 28.7 µM), inactives show at the top dose activity change, negative = inhibition, hits mostly inhibitors | 6.9% of 320,000 active | AID 504834; note: % is set by controls: 0 for no effect and ±100 for the full control effect
#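 Infected RBCs, 2% Hct / 0.05% parasitemia final; luciferase-reporter P. falciparum; cpd 96 h, 37 C, 5% CO2; luciferase detection reagent; luminescence.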
# Pf growth 48h – P. falciparum growth inhibition at 48 hours (one generation) | P. falciparum luciferase growth in erythrocytes, 48 h | Potency, µM (series often up to 28.7 µM), for inactives: at the highest dose activity change, negative = inhibition, usual class: inhibitors | 5.9% of 310,000 active | AID 504832; note: % is set by controls: 0 for no effect and ±100 for the full control effect
#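 Cell-based growth assay: transgenic P. falciparum expressing firefly luciferase, cultured in red cells within RPMI 1640 containing 0.5% w/v Albumax, 24 mM bicarbonate and gentamycin. A drop in luciferase activity indicates inhibition.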
# Starred values were filed as active, the others as inactive; i = inactive; ? = inconclusive; . = no result shown; [ ] = remark or other dose. Unless noted, calls come from the whole dose curve; as a rule, active = well fitted curve in the direction sought with a large enough effect; inconclusive = small, poorly fitted or top-dose-only effect, or another doubt; inactive = no such curve, though single readings can be large; an effect the other way counts as inactive or inconclusive. Potency is the fitted concentration of half-maximal effect.
SMILES,SARS PLpro yeast,Sm TGR inh,Pf growth 96h,Pf growth 48h
O=C(CN1C(=O)CC(c2ccco2)Sc2ccccc21)Nc1cccc(C(F)(F)F)c1 (centres undefined),.,-12%,.,.
CCN(CC)C(=O)c1sc(NC(=O)c2nc3ncccn3n2)c(C(=O)OC)c1C,.,-1%,.,.
COc1ccc(-c2cc(C(F)(F)F)nc(S(=O)(=O)CCC(=O)N3CCOCC3)n2)cc1,8%,28µM*,.,?
O=C(N/N=C\c1ccccc1)c1sccc1-n1cccc1,-4%,0%,41%,57%
Cc1ccc(CN2CCN(CC(=O)N3CCC4(CC3)OCCO4)C2=O)cc1,1%,0%,3.7µM*,.
COc1cc(/C=C/c2cccc[n+]2C)ccc1OCC(=O)Nc1ccccc1C,-1%,0%,-21%,?
Cc1ccc(-c2nc(CC(=O)Nc3cccc(S(=O)(=O)NC4=NCCC4)c3)cs2)cc1,-4%,-24%,-15%,-10%
COc1ccccc1COCC(O)CN1CCCCC1CO (centres undefined),2%,-13%,?,-14%[0.00184 µM]
CC(C)c1ccc(C2c3[nH]c4ccccc4c3C[C@H]3C(=O)N(c4ccccc4C(=O)N4CCC[C@@H]4C(=O)O)C(=O)N23)cc1 (some centres undefined),4%,8%,8.3µM*,9.3µM*
CCOC(=O)C1=C(CNCCOc2ccc(OC)cc2)NC(=O)NC1c1ccc2c(c1)OCO2 (centres undefined),1%,8%,?,12µM*
O=C(CN1CCN(c2ccccc2)CC1)Nc1ccc2c(c1)OCCO2,-1%,6%,39%,i
COc1cc(CC(=O)OCC(=O)c2ccc(F)cc2)cc(OC)c1OC,5%,.,.,.
CCOC(=O)N1CCN(S(=O)(=O)c2ccc(F)c(C(=O)Nc3ccc(C)c(Cl)c3)c2)CC1,-26%,-1%,-3%,13µM*
O=C(NCc1ccccn1)c1cc(-c2ccccc2Cl)nc2ccccc12,2%,-8%,?,9.3µM*
O=S(=O)(c1ccc(F)cc1)N1CCN(c2nc(-c3cccnc3)nc3ccccc23)CC1,-4%,-7%,10µM*,9.3µM*
Cc1ccc(-c2nnn(CC(=O)N(CC(=O)NCc3ccccc3)c3cccc(C)c3C)n2)o1,-3%,22µM*,?,15µM*
NC(=O)C1CCN(c2nc(-c3ccc(C(F)(F)F)cc3)cs2)CC1,.,.,26%,?
COc1cc(/C=C(\C#N)c2ccccn2)cc(OC)c1O,-2%,?,-28%,-11%
CC1(C)N=C(N)N=C(N)N1c1ccc(OCCCOc2ccccc2)c(Cl)c1,1%,24%,0.023µM*,0.026µM*
Cc1nnc2ccc(-c3cccc(NS(=O)(=O)c4ccccc4[N+](=O)[O-])c3)nn12,-1%,7%,2.9µM*,52%
Cc1ccc(C)c(NC(=S)NCc2ccc3[nH]c4c(c3c2)CCCC4)c1,-12%,-24%,13µM*,13µM*
CC1CCCCN1S(=O)(=O)c1ccc(C(=O)Nc2sc3c(c2C(N)=O)CC(C)(C)NC3(C)C)cc1 (centres undefined),.,7%,.,.
O=C1CC(N2CCN(S(=O)(=O)c3ccc([N+](=O)[O-])cc3)CC2)C(=O)N1c1ccccc1F (centres undefined),1%,-26%,?,?
COc1cc(OC)cc(C(=O)N2CCC(n3c(C)nc4cc(F)ccc43)CC2)c1,4%,8%[11.4 µM],13µM*,.
O=C(CCCN1C(=O)c2cccnc2Oc2ccc(Cl)cc21)N1CCCCC1,0%,13µM*,13µM*,?
SMILES,SARS PLpro yeast,Sm TGR inh,Pf growth 96h,Pf growth 48h
CC(=O)c1ccc(Nc2nc3c(S(=O)(=O)c4ccccc4)nnn3c3ccc(Cl)cc23)cc1,.,0%,.,.
CCOc1ccc(-c2nc(N)ncc2Oc2ccc(OC)cc2)c(O)c1,0%,4%,?,12µM*
COc1ccc(CCN2C(=O)CC(N3CCOCC3)C2=O)cc1OC (centres undefined),-14%,-31%,?,-10%
Cc1noc(C)c1CSCC(=O)Nc1nc2ccccc2s1,-6%,1%,?,17%
Cc1cc(S(=O)(=O)NCCCN2CCOCC2)c(C)cc1Cl,18%,?,2%,5%
CCc1cccc(NC(=O)COc2cc(=O)n(CC)c3ccccc23)c1,.,-7%,.,.
CC(C)(C)OC(=O)N1CCC(c2c(C(=O)NC3CCCCC3)cnn2-c2cccc(F)c2)CC1,.,-3%,.,.
COc1cccc(/C=N/Nc2ccnc(=O)[nH]2)c1O,4%,2%,0.23µM*,0.29µM*
COc1ccc(CCNC(=O)CSc2nc3nc(C)c(Cc4ccc(C)cc4)c(C)n3n2)cc1OC,.,-3%,.,.
COc1ccc(S(=O)(=O)NNC(=O)C2COc3ccccc3O2)cc1[N+](=O)[O-] (centres undefined),4%,0%,-16%,-3%
Cn1c(=O)c([N+](=O)[O-])c(N2CCN(Cc3ccc4c(c3)OCO4)CC2)c2ccccc21,0%,0%,12µM*,12µM*
Cc1ccc(CC(=O)Nc2ccc(C(=O)N3CCOCC3)cc2)cc1,1%,1%,36%,6%
COc1ccc(CCN)cc1OC,2%,-13%,?,-18%
CCOc1ccc(C2C=C(c3cccc(OC)c3)Nc3nnnn32)cc1 (centres undefined),.,-1%,.,.
CCN1CCN(C(=O)c2cnn(-c3ccc(F)cc3F)c2C2CCN(C(=O)OC(C)(C)C)CC2)CC1,.,-4%,.,.
CN(C)CCCn1c(=O)n(Cc2ccco2)c(=O)c2c3c(sc21)CCCCC3,1%,35µM*,12µM*,?
CCNC(=O)c1ccc2nc(CCc3ccccc3)oc2c1,.,2%,.,.
COc1cc(NC(=O)COC(=O)CNC(=O)C2CCCCC2)cc(OC)c1,1%,-3%,18%,23%
CCC(Cc1ccccc1)NC(=O)CN(C)S(=O)(=O)c1ccc2c(c1)c(=O)n(C)c(=O)n2C (centres undefined),-5%,-7%,7.4µM*,.
O=C(CSCc1ccc([N+](=O)[O-])cc1)NC1CC1,7%,1%,13µM*,-3%
COCCN(C)Cc1cn(-c2ccc(F)cc2F)nc1-c1ccccc1C,-2%,5µM*,40%,-71%
CC(C)COc1ccc(C(=O)Nc2ccccc2[N+](=O)[O-])cc1,-25%,-3%,10µM*,120%
Cc1[nH]c2ccccc2c1C1=NNC(=Nc2ccc(F)cc2)SC1,4%,2%,8.3µM*,?
COc1cc(-c2nc(Cn3nnc(C(=O)Nc4ccccc4)c3C)c(C)o2)cc(OC)c1OC,.,0%,.,.
Cc1ccc(C2CC(c3cccs3)=NN2C(=O)CSC2=NCCS2)cc1 (centres undefined),-3%,0%,12µM*,10µM*
CC[n+]1c(/C=C/c2ccc(OC(C)=O)c(OC)c2)ccc2ccccc21,-1%,-27%,?,?
COc1ccc(OC)c(NC(=O)c2cn(CC(C)C)c(=O)c3cc(OC)c(OC)cc23)c1,.,-11%,.,.
CN(C)CCCN1c2ccccc2Sc2ccc(C(F)(F)F)cc21,0%,3%,15µM*,?
CC1(C)SC2[C@@H](N=CN3CCCCCC3)C(=O)N2[C@H]1C(=O)O (some centres undefined),.,.,17µM*,?
CC(=O)N(C1=C(Cl)C(=O)c2ccccc2C1=O)C1CCCCC1,-5%,0.11µM*,?,?
